Assay outcomes (PubChem BioAssay)
An excerpt weighted towards active compounds, which were near 1.2% of everything screened.
Mtb bLac sens: beta-lactam sensitization of Mtb H37Rv | inhibition, % at 25 µM | 330,000 tested, 0.27% active | M. tuberculosis H37Rv growth with meropenem, percent inhibition; call rule not given here;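 also: growth measured after seven days incubation then overnight dye step; 0% = bacteria only wells and 100% = bacteria with antibiotic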
CCHF vOTU inh-1: blocks the CCHF virus ovarian tumor domain protease. AID 651958. CCHFV vOTU protease, Pep-AMC fluorescence. 370,000 tested, 0.55% active. inhibition, % at 11.5 µM; also: 0% = vehicle wells with enzyme and 100% = no enzyme wells
RecA splice inh: blocks M. tuberculosis RecA intein splicing; cell-free RecA intein splicing, fluorescence; 290,000 tested, 0.75% active; inhibition, % (test concentration not listed); P9WHJ3; in the data active = inhibition above about 30%; inconclusive = no clear call, values can overlap the other calls;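 also: 0% = vehicle wells and 100% = reference inhibitor control wells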
Rv3671c protease: Rv3671c (M. tuberculosis) protease inhibition. P9WHR9. inhibition, % at 5.96 µM. 320,000 tested, 0.048% active. AID 2606; in the data active = inhibition above about 38%;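 also: extracellular domain of Rv3671c used as enzyme; 0% = enzyme with DMSO and 100% = no enzyme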
Mtb UGM inh: blocks M. tuberculosis UGM enzyme; AID 504406; 320,000 tested, 0.06% active; purified UGM, fluorescence polarization probe displacement; inhibition, % at 10 µM; in the data active = inhibition above about 10%, passing the limit was not always enough; inconclusive = no clear call, values can overlap the other calls
Target sequence (P9WIQ1 whole entry, looked up): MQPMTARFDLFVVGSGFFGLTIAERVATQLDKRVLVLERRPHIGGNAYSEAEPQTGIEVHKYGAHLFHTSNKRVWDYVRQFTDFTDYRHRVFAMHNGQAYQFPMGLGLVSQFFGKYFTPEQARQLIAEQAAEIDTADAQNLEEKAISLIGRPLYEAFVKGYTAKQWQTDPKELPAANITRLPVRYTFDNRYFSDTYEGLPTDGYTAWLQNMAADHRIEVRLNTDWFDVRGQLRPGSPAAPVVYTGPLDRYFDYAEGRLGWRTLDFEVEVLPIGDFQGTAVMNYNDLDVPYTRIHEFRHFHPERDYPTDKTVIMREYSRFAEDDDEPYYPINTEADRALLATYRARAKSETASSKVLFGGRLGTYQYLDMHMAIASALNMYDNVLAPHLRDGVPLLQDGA
CCHF vOTU inh-2: confirmation of CCHF virus vOTU protease inhibitors; shares compounds with CCHF vOTU inh-1; Recombinant CCHFV vOTU, Pep-AMC fluorescence; inhibition, % at 11.5 µM; 1,900 tested, 17% active
* marks the source's active call; other numbers are inactive results; ? = inconclusive; . = no result shown. Rule as the data show it, unless noted: active = inhibition above about 30%; inactive = the rest.

SMILES	Mtb bLac sens	CCHF vOTU inh-1	RecA splice inh	Rv3671c protease	Mtb UGM inh	CCHF vOTU inh-2
O=C1N/C(=N/Nc2ccccc2)S/C1=C\c1ccccc1	82	32*	11	8	1	9
Cn1c2ccccc2c2cc(/C=N/NC(=O)c3cc(O)ccc3O)ccc21	0	51*	-3	-29	3	64*
CC(=O)OC1CC2C(C)(C)C(=O)C=CC2(C)C2CCC3(C)C(c4ccoc4)OC(=O)C4OC43C12C (stereo unspecified)	.	8	.	.	.	.
CCCCCCCCN1C(=O)[C@H](CC(=O)NCC2CCCCC2)C[C@@]2(C(=O)OCC)CCCC=C12	.	20	.	.	.	.
CCCOc1ccccc1OCC(=O)Nc1cc(Cl)ccc1-n1cncn1	-12	32*	-1	-1	1	-16
COc1cccc(N=Cc2c(O)n(-c3cccc(C)n3)c(=O)c3ccccc23)c1	0	-14	0	2	-1	.
COC(=O)C1=C(C)N(Cc2ccc(C(F)(F)F)cc2)C(=NCc2ccccc2C(F)(F)F)NC1c1ccccc1 (stereo unspecified)	.	12	.	.	.	.
COc1cccc(C2=Nc3cccc4cccc(c34)N2)c1	20	30*	2	2	0	-21
COC(=O)[C@]12C[C@H](CC(=O)NCCCN3CCCC3=O)C(=O)N(Cc3ccco3)C1=C[C@H](C(C)C)O[C@@H]2C1CC1	.	0	.	.	.	.
CCCCCCCCN1C(=O)[C@H](CC(=O)N2CCSCC2)C[C@@]2(C(=O)OCC)CCCC=C12	.	39*	.	.	.	3
C#CCNC(=O)C[C@H]1C[C@@]2(C(=O)OC)C(=C[C@H](C3CCCC3)O[C@@H]2C)N(CCc2ccc(OC)c(OC)c2)C1=O	.	2	.	.	.	.
COc1cc(C)ccc1Oc1nc(-c2ccccc2O)nc2ccccc12	-3	32*	0	4	1	-1
C=CCn1c(SCC(=O)Nc2ccccc2-c2ccccc2)nnc1-c1ccccc1	.	17	.	.	.	.
CCCN(C(=O)Cc1nc(N)n[nH]1)C1(C(=O)Nc2c(C)cccc2C)CCCCC1	1	39*	-2	3	-3	-24
O=C(N/N=C/c1cc(Br)ccc1O)c1cccc(N2CCCC2=O)c1	10	32*	1	-6	0	-15
CC(C)(C)CC(C)(C)NC(=O)Nc1cccc([N+](=O)[O-])c1	6	39*	4	-3	0	-12
CC(=O)Nc1ccc(SCC(=O)c2c(N)n(Cc3ccccc3)c(=O)n(C)c2=O)cc1	-1	7	-1	0	0	.
CCCCCCCCN1C(=O)[C@H](CC(=O)NCc2ccc(C)o2)C[C@@]2(C(=O)OC)CC(C)(C)CC=C12	.	30*	.	.	.	7
COC(=O)c1cc2c(c3c4cc(F)ccc4n(S(=O)(=O)c4cccc(C)c4)c13)C(=O)N(Cc1ccc(C(F)(F)F)cc1)C2	.	11	.	.	.	.
CCC(C)(C)C1CCc2c(sc(NC(=O)c3ccccc3C(=O)O)c2C#N)C1 (stereo unspecified)	-1	35*	8	-4	4	24
O=C(N/N=C/c1sc(N2CCOCC2)nc1-c1ccccc1)c1ccccc1F	1	.	-1	-8	1	.
COc1cc(C(N)=O)ccc1OCc1ccccc1	2	30*	-5	-7	0	-27
O=C(Oc1ccc2[nH]cc(CCN3C(=O)c4ccccc4C3=O)c2c1)c1ccco1	10	36*	4	-11	-1	-24
COc1ccc(CN(C)C(C#Cc2ccccc2)Cc2ccccc2)c(OC)c1 (stereo unspecified)	.	4	.	.	.	.
COc1cccc(-c2cc(C(F)(F)F)nc(-n3cc(C)cn3)n2)c1	6	35*	-10	0	0	-9
SMILES	Mtb bLac sens	CCHF vOTU inh-1	RecA splice inh	Rv3671c protease	Mtb UGM inh	CCHF vOTU inh-2
COc1ccc(CNCC#CC2=CCCCC2)c(OC)c1	.	-6	.	.	.	.
CN1CCN(S(=O)(=O)c2ccc(Sc3nnnn3-c3ccccc3)c([N+](=O)[O-])c2)CC1	49	-6	15	-7	2	.
O=C1c2ccccc2C(=O)c2c1ccc1c(=O)n(C3CCCCC3)[nH]c21	14	-7	9	6	0	.
COC(=O)c1cc2c(c3c4cc(F)ccc4n(S(=O)(=O)c4cccc(C)c4)c13)C(=O)N(Cc1ccccc1OC)C2	.	-7	.	.	.	.
O=C(NNc1cccc(Cl)n1)Nc1ccc(Cl)cc1	3	42*	8	9	-1	-16
O=c1c(N=Nc2ccc(O)cc2)c(-c2ccccc2)[nH]n1-c1ccc([N+](=O)[O-])cc1	.	13	2	17	2	.
CCOC(=O)N/N=C/C=C/c1ccccc1	-3	11	-2	-10	2	.
COC(=O)[C@@]12C[C@@H](CC(=O)NCCCCc3ccccc3)C(=O)N(Cc3cccc4ccccc34)C1=CCC(C)(C)C2	.	30*	.	.	.	9
COc1ccc2ccccc2c1C1CC(=O)N2CN(C3CCCCC3)CSC2=C1C#N (stereo unspecified)	-3	47*	12	-17	-1	35*
O=S(=O)(CC1NCc2cc(F)ccc21)NCc1ccc(F)cc1 (stereo unspecified)	.	0	.	.	.	.
